# Compound activity (PubChem)
# A selection: hits, their analogues and other compounds. The true share with any hit is near 3.7%.
# tim10-1 inh: inhibits growth of tim10-1 mutant yeast. S. cerevisiae tim10-1 ts strain growth, BacTiter-Glo, 24 h. inhibition, % at 20 µM. hit rate 2.2% among 330,000. AID 463190;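 active = inhibition of at least 40%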;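 note: mutant grown at 25 °C; 0% = DMSO wells with yeast and 100% = wells holding no yeast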
# TIM10 inh: inhibits growth of TIM10 yeast strain. S. cerevisiae TIM10 strain growth, BacTiter-Glo luminescence, 24 h. hit rate 1.4% among 330,000. inhibition, % at 10 µM. AID 463195;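 active = inhibition of 40% or more at the single tested concentration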;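 note: wild-type TIM10 isogenic control strain grown at permissive 25 °C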
# PfHsp90 yeast 2: inhibits growth of yeast expressing Plasmodium falciparum Hsp90; S. cerevisiae expressing PfHsp90, BacTiter-Glo ATP, 48 h; yeast lacking PDR1 and PDR3 efflux regulators; inhibition, % at 9.4 µM; hit rate 0.32% among 310,000; AID 504621;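 active = every replicate shows inhibition above about 80%, whatever the replicate mean, limit read from the data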;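 note: 0% = DMSO neutral controls and 100% = 20 µM radicicol positive controls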
# Rce1 inh: blocks yeast Ras-converting enzyme; Q03530; AID 2563; yeast membranes, quenched prenylated peptide cleavage fluorescence; hit rate 0.27% among 290,000; calls only;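 active = fall in fluorescence gain of 50% or more versus controls, with final raw signal at or below 3038400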;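 note: plate controls were neutral control wells for no effect and wells lacking membranes for full effect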
# Target sequence (Q03530 whole entry, looked up): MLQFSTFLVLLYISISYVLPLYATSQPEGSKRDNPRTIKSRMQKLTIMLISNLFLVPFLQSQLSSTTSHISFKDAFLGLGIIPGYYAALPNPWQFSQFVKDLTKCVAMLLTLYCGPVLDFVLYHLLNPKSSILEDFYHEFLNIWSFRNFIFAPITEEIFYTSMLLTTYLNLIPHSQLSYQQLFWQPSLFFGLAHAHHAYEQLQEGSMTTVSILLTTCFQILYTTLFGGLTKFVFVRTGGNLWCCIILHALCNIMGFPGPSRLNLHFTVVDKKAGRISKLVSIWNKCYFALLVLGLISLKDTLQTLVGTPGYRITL
# tim23-1 inh: tim23-1 yeast growth inhibition; S. cerevisiae tim23-1 growth, BacTiter-Glo luminescence, 24 h; inhibition, % at 20 µM; hit rate 1.3% among 330,000;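 active = growth inhibition of the mutant yeast at or above 50%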;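 note: temperature-sensitive mutant grown at 25 °C; plate controls were DMSO-treated mutant yeast for no effect and medium wells lacking yeast for full effect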
# tim10-1 conf: tim10-1 yeast growth inhibition, confirmed | shares compounds with tim10-1 inh | S. cerevisiae tim10-1 ts strain growth, BacTiter-Glo, 24 h | hit rate 56% among 7,400 | inhibition, % at 20 µM | AID 463213;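 active = inhibition of yeast growth at or above a set limit in either of two repeat tests at 20 µM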;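 note: tim10-1 mutant grown at permissive 25 °C to find synthetic lethal compounds; 0% = DMSO yeast wells and 100% = medium wells without yeast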
# Active calls of the source: *; i = inactive; / = not tested or not shown.
SMILES,tim10-1 inh,TIM10 inh,PfHsp90 yeast 2,Rce1 inh,tim23-1 inh,tim10-1 conf
CCOc1ccc(/C=C2/C(=O)N(c3ccc(OC)cc3)C(=S)N2CC(=O)OC)cc1OCC,41*,31,-8,i,40,30
CC(=O)c1ccccc1NC(=O)COC(=O)CN1C(=O)C2CCCCC2C1=O (configuration not stated),8,-1,-25,/,10,/
COc1ccc(N2CCN(CCNC(=O)Nc3ccc([N+](=O)[O-])cc3OC)CC2)cc1,10,16,-7,i,7,/
S=c1[nH]nc(COc2ccccc2)n1C1CCCCC1,5,8,21,i,38,/
COc1ccc(CC(=O)Nc2nc(-c3cc(OC)ccc3OC)cs2)cc1,43*,10,28,i,42,35*
COc1cc(/C=C2\SC(=S)N(Nc3ccccc3)C2=O)ccc1O,51*,31,17,i,29,20
O=C(COC(=O)c1ccc([N+](=O)[O-])o1)Nc1ccc(F)cc1,-139,-106,-22,/,15,/
CCC(=O)N1CCN(c2ccc(Cl)cc2NC(=O)c2ccc([N+](=O)[O-])o2)CC1,40*,27,-5,i,31,27
COc1cc(C(C)=O)ccc1Oc1ncccn1,-15,-12,15,i,5,/
c1ccc2c(c1)-c1cccc3c1c-2cc1ccccc13,15,16,/,/,21,/
c1ccc2c(c1)OCC(c1csc3ncnc(N4CCCCC4)c13)O2 (configuration not stated),41*,29,-6,i,48,24
CC(=O)c1cccc(NC(=O)c2sc3nc4n(c(=O)c3c2C)CCCC4)c1,52*,19,-36,i,18,28*
O=C(CCN1C(=O)c2ccccc2C1=O)Oc1ccc2ccccc2c1,11,10,9,i,30,/
O=c1c(Cl)c(N2CCN(c3ccc(F)cc3)CC2)cnn1C12CC3CC(CC(C3)C1)C2,48*,30,3,i,38,29
CCC(C(=O)OCC(=O)Nc1cc(Cl)cc(Cl)c1)c1ccccc1 (configuration not stated),40*,24,4,i,29,26
Cc1cccc(-n2c(-c3ccco3)n[nH]c2=S)c1,16,3,9,i,18,/
C/C(=N\NC(=S)NCc1ccccc1)c1ccccc1F,46*,31,-16,i,40,34*
O=C(CCNC(=O)c1ccccc1Cl)Nc1nc(-c2ccccc2Cl)cs1,40*,1,2,i,28,20
COc1ccc(-c2nc(C#N)c(NCCc3ccccc3)o2)cc1,19,11,/,i,21,/
O=[N+]([O-])c1nn(-c2ccc3c(c2)OCCO3)n(O)c1=NCc1ccccc1Cl,-3,-4,-66,i,2,/
COc1cc2c(cc1OC)CN(c1ccc([N+](=O)[O-])cc1Cl)CC2,41*,30,8,i,37,50*
CCc1cccc(C)c1NC(=O)C1CCN(C(=O)c2ccc([N+](=O)[O-])cc2)CC1,-3,10,-27,/,-3,/
CCOC(=O)C1=C(Nc2ccccc2)CC(C)(O)C(C(=O)OCC)C1c1ccc(Br)cc1 (configuration not stated),5,11,8,i,25,/
COCCNC(=S)N/N=C(\C)c1cccc(C(F)(F)F)c1,45*,34,-56,i,26,15
Cc1ccc(S(=O)(=O)c2nc(S(=O)(=O)c3ccccc3)sc2N2CCN(CCO)CC2)cc1,12,9,-4,i,6,/
CC(C)c1ccc(/C=N/n2c(COc3ccccc3)n[nH]c2=S)cc1,43*,18,-21,i,32,21
O=C(Nc1ccccc1)c1ccc(-c2ccccc2C(F)(F)F)o1,44*,20,27,/,40,27
COc1ccc(NC(=O)COC(=O)Cc2c(F)cccc2Cl)cc1,43*,4,-1,/,18,24
O=C(c1ccc(-c2ccccc2)cc1)c1ccc([N+](=O)[O-])cc1,-2,1,/,i,2,/
